# Measured values reported in PubChem BioAssay (NCATS).
# Records with an inconclusive call do not appear. A call without a number means that no potency is given here. Unmarked numbers belong to inactive results. Active and inactive are the calls of the source. Calls follow the shape of the dose curve; as a rule, active = well fitted inhibition curve with a large enough effect; inconclusive = small, poorly fitted or top-dose-only effect; inactive = flat fitted curve, though single readings scatter.
# Key:
# ICS = test: qHTS profiling for inhibitors of Plasmodium falciparum proliferation (AID 504749); details: P. falciparum in erythrocytes, SYBR Green DNA, 72 h; series mostly up to 28.7 µM
# Outline: (§1)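 Parasite proliferation within erythrocytes, 72 h exposure. Endpoint: SYBR Green I fluorescence after overnight lysis at room temperature. Controls: 0.29 uM artemisinin, DMSO.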
# P93_24 = test: as above; details: P. falciparum in erythrocytes, SYBR Green DNA, 72 h; series mostly up to 28.7 µM
# Outline: as §1
# PC15 = test: as above; details: P. falciparum in erythrocytes, SYBR Green DNA, 72 h; series mostly up to 28.7 µM
# Outline: as §1
# TAB109 = test: as above; details: P. falciparum in erythrocytes, SYBR Green DNA, 72 h; series mostly up to 28.7 µM
# Outline: as §1
# TAB165 = test: as above; details: P. falciparum in erythrocytes, SYBR Green DNA, 72 h; series mostly up to 28.7 µM
# Outline: as §1
# W2 = test: as above; details: P. falciparum in erythrocytes, SYBR Green DNA, 72 h; series mostly up to 28.7 µM
# Outline: as §1
# CRL-7250 = normal cell line; test: Cytotoxic Profiling of Annotated Libraries Using Quantitative High-Throughput Screening (AID 1296008); details: Five cell lines viability, CellTiter-Glo ATP luminescence, 48-72 h; max response: hits give low values
# Outline: (§2)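 Compounds were pin-transferred onto cells and incubated 48 or 72 hr at 37 degree Celsius, 95% humidity. CellTiter-Glo was added, plates sat 10 min at room temperature, then ATP-coupled luminescence was imaged as the viability read-out.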
# HEK293 = test: as above; details: Five cell lines viability, CellTiter-Glo ATP luminescence, 48-72 h; max response: hits give low values
# Outline: as §2
# ECU = test: qHTS profiling for inhibitors of Plasmodium falciparum proliferation (AID 504749); details: P. falciparum in erythrocytes, SYBR Green DNA, 72 h; series mostly up to 28.7 µM
# Outline: as §1
# FAB9 = test: as above; details: P. falciparum in erythrocytes, SYBR Green DNA, 72 h; series mostly up to 28.7 µM
# Outline: as §1
# GB4 = test: as above; details: P. falciparum in erythrocytes, SYBR Green DNA, 72 h; series mostly up to 28.7 µM
# Outline: as §1
# HB3 = test: as above; details: P. falciparum in erythrocytes, SYBR Green DNA, 72 h; series mostly up to 28.7 µM
# Outline: as §1
# JCK = test: as above; details: P. falciparum in erythrocytes, SYBR Green DNA, 72 h; series mostly up to 28.7 µM
# Outline: as §1
# N140 = test: as above; details: P. falciparum in erythrocytes, SYBR Green DNA, 72 h; series mostly up to 28.7 µM
# Outline: as §1
# P94_40 = test: as above; details: P. falciparum in erythrocytes, SYBR Green DNA, 72 h; series mostly up to 28.7 µM
# Outline: as §1
# PAD = test: as above; details: P. falciparum in erythrocytes, SYBR Green DNA, 72 h; series mostly up to 28.7 µM
# Outline: as §1
# PC26 = test: as above; details: P. falciparum in erythrocytes, SYBR Green DNA, 72 h; series mostly up to 28.7 µM
# Outline: as §1
# PC49 = test: as above; details: P. falciparum in erythrocytes, SYBR Green DNA, 72 h; series mostly up to 28.7 µM
# Outline: as §1
# SC27B = test: as above; details: P. falciparum in erythrocytes, SYBR Green DNA, 72 h; series mostly up to 28.7 µM
# Outline: as §1
# TAB113 = test: as above; details: P. falciparum in erythrocytes, SYBR Green DNA, 72 h; series mostly up to 28.7 µM
# Outline: as §1
# Also: nearly all actives have a fitted effect of over 60% in size.
# Potency is read from the fitted curve at half-maximal effect.
compound,measurement,setting,value
O=C1OCCN1/N=C/c1ccc([N+](=O)[O-])o1,Potency,ICS,7.94 µM (active)
same,Potency,P93_24,11.2 µM (active)
same,Potency,PC15,inactive
same,Potency,TAB109,7.94 µM (active)
same,Potency,TAB165,11.2 µM (active)
same,Potency,W2,15.1 µM (active)
same,max response,CRL-7250,-8.39%
same,max response,HEK293,-25%
O=C(COc1ccc(Cl)cc1)N1CCN(Cc2ccc3c(c2)OCO3)CC1,Potency,ECU,inactive
same,Potency,FAB9,inactive
same,Potency,GB4,inactive
same,Potency,HB3,inactive
same,Potency,ICS,inactive
same,Potency,JCK,inactive
same,Potency,N140,inactive
same,Potency,P93_24,inactive
same,Potency,P94_40,inactive
same,Potency,PAD,inactive
same,Potency,PC15,inactive
same,Potency,PC26,inactive
same,Potency,PC49,inactive
same,Potency,SC27B,inactive
same,Potency,TAB109,inactive
same,Potency,TAB113,inactive
same,Potency,TAB165,inactive
same,Potency,W2,inactive
same,max response,CRL-7250,-27.2%
CN=C(NC#N)Nc1ccc(C2=NNC(=O)CC2C)cc1 (stereo not given),Potency,GB4,inactive
same,Potency,PC26,inactive
same,Potency,W2,inactive
same,max response,CRL-7250,-12.9%
same,outcome,HEK293,inactive
C[C@H]1C[C@H]2[C@@H]3CCC4=CC(=O)C=C[C@]4(C)[C@@]3(Cl)[C@@H](O)C[C@]2(C)[C@@]1(O)C(=O)CO,Potency,ECU,inactive
same,Potency,FAB9,inactive
same,Potency,GB4,inactive
same,Potency,HB3,inactive
same,Potency,JCK,inactive
same,Potency,N140,inactive
same,Potency,P93_24,inactive
same,Potency,P94_40,inactive
same,Potency,PAD,inactive
same,Potency,PC15,inactive
same,Potency,PC26,inactive
same,Potency,PC49,inactive
same,Potency,SC27B,inactive
same,Potency,TAB109,inactive
same,Potency,TAB113,inactive
same,Potency,TAB165,inactive
same,Potency,W2,inactive
same,outcome,CRL-7250,inactive
CC(O)(P(=O)(O)O)P(=O)(O)O,Potency,ECU,inactive
same,Potency,FAB9,inactive
same,Potency,HB3,inactive
same,Potency,ICS,inactive
same,Potency,JCK,inactive
same,Potency,N140,inactive
same,Potency,P93_24,inactive
same,Potency,P94_40,inactive
same,Potency,PAD,inactive
same,Potency,PC15,inactive
same,Potency,PC26,inactive
same,Potency,PC49,inactive
same,Potency,SC27B,inactive
same,Potency,TAB109,inactive
same,Potency,TAB113,inactive
same,Potency,TAB165,inactive
same,Potency,W2,inactive
same,max response,CRL-7250,0.923%
same,outcome,HEK293,inactive
CCN(CCCc1ccccc1)CCCc1ccccc1,Potency,ECU,inactive
same,Potency,FAB9,inactive
same,Potency,HB3,inactive
same,Potency,JCK,inactive
same,Potency,PAD,inactive
same,Potency,PC15,inactive
same,Potency,PC26,inactive
same,Potency,PC49,inactive
same,Potency,SC27B,inactive
same,Potency,W2,1.28 µM (active)
same,outcome,CRL-7250,inactive
CCCCCC=CCC=CCCCCCCCC(=O)OCC,Potency,ECU,inactive
same,Potency,FAB9,inactive
same,Potency,GB4,inactive
same,Potency,HB3,inactive
same,Potency,ICS,inactive
same,Potency,JCK,inactive
same,Potency,N140,inactive
same,Potency,P93_24,inactive
same,Potency,P94_40,inactive
same,Potency,PAD,inactive
same,Potency,PC15,inactive
same,Potency,PC26,inactive
same,Potency,PC49,inactive
same,Potency,SC27B,inactive
same,Potency,TAB109,inactive
same,Potency,TAB113,inactive
same,Potency,TAB165,inactive
same,Potency,W2,inactive
same,max response,CRL-7250,-11.8%
OC(CCN1CCCCC1)(c1ccccc1)c1ccccc1,Potency,ECU,inactive
same,Potency,FAB9,inactive
same,Potency,GB4,6.75 µM (active)
same,Potency,HB3,inactive
same,Potency,ICS,12.6 µM (active)
same,Potency,P94_40,10 µM (active)
same,Potency,TAB113,8.91 µM (active)
same,Potency,TAB165,14.1 µM (active)
same,Potency,W2,4.26 µM (active)
same,outcome,CRL-7250,inactive
CC(=O)OCC(=O)[C@@]1(OC(C)=O)[C@@H](C)C[C@H]2[C@@H]3C[C@H](F)C4=CC(=O)C=C[C@]4(C)[C@@]3(F)[C@@H](O)C[C@@]21C,Potency,ECU,inactive
same,Potency,FAB9,inactive
same,Potency,HB3,inactive
same,Potency,ICS,11.2 µM (active)
same,Potency,JCK,inactive
same,Potency,PC15,inactive
same,Potency,PC26,inactive
same,Potency,PC49,inactive
same,Potency,SC27B,inactive
same,Potency,TAB109,inactive
same,Potency,TAB165,inactive
same,Potency,W2,6.01 µM (active)
same,outcome,CRL-7250,inactive
CN(C)CCCOc1nn(Cc2ccccc2)c2ccccc12,Potency,ECU,inactive
same,Potency,FAB9,inactive
same,Potency,HB3,inactive
same,Potency,ICS,inactive
same,Potency,N140,inactive
same,Potency,P94_40,inactive
same,Potency,PAD,inactive
same,Potency,PC15,inactive
same,Potency,PC49,inactive
same,Potency,SC27B,inactive
same,Potency,TAB109,inactive
same,Potency,TAB113,inactive
same,Potency,W2,2.28 µM (active)
same,max response,CRL-7250,1.45%
CCOc1ccc(Cc2nccc3cc(OCC)c(OCC)cc23)cc1OCC,Potency,ECU,inactive
same,Potency,FAB9,inactive
same,Potency,ICS,inactive
same,Potency,JCK,10 µM (active)
same,Potency,N140,inactive
same,Potency,P93_24,inactive
same,Potency,P94_40,inactive
same,Potency,PAD,inactive
same,Potency,PC15,inactive
same,Potency,SC27B,inactive
same,Potency,TAB109,inactive
same,Potency,TAB113,inactive
same,Potency,CRL-7250,15 µM (active)
same,Potency,HEK293,7.5 µM (active)
COC1=CC(=O)C[C@@H](C)[C@]12Oc1c(Cl)c(OC)cc(OC)c1C2=O,Potency,ECU,inactive
same,Potency,FAB9,inactive
same,Potency,GB4,inactive
same,Potency,HB3,inactive
same,Potency,ICS,inactive
same,Potency,JCK,inactive
same,Potency,N140,inactive
same,Potency,P93_24,inactive
same,Potency,P94_40,inactive
same,Potency,PAD,inactive
same,Potency,PC15,inactive
same,Potency,PC26,inactive
same,Potency,PC49,inactive
same,Potency,SC27B,inactive
same,Potency,TAB109,inactive
same,Potency,TAB113,inactive
same,Potency,TAB165,inactive
same,Potency,W2,inactive
same,outcome,CRL-7250,inactive
Oc1ccc(O)cc1,Potency,FAB9,inactive
same,Potency,ICS,11.2 µM (active)
same,Potency,JCK,inactive
same,Potency,PAD,inactive
same,Potency,PC15,inactive
same,Potency,PC49,inactive
same,Potency,SC27B,inactive
same,Potency,TAB109,inactive
same,Potency,W2,12 µM (active)
same,outcome,CRL-7250,inactive
same,max response,HEK293,-16.2%
